aSyn 5UTR act = Activators working through SNCA 5'UTR binding (MLPCN) | AID 1814 | alpha-synuclein 5'UTR reporter, activators screen | activity score, % (tested at 7.5 µM), hits read low | hit rate 7.1% among 300,000; in the data active means activity score below about -60%
* = called active by the depositor. Not all results are given here.

Screening CCOCC(=O)Nc1ccc2c(c1)OCCO2 returned aSyn 5UTR act -66.2*.
Screening O=C(N/N=C/c1ccc2c(c1)OCO2)c1ccc2c(c1)OCO2 returned aSyn 5UTR act -91.3*.
For Cn1cc(/C=C2\SC(=O)N(c3ccccc3)C2=O)c2ccccc21 the results were aSyn 5UTR act -217.3*.
`O=C(Nc1ccc(C(=O)N2CCCCC2)cc1)Nc1cccc(Cl)c1` gave aSyn 5UTR act -81.6*.
For CC(C)(C)C(=O)N1CCN(c2nc3ccc(Br)cc3s2)CC1 the results were aSyn 5UTR act -163.9*.
`COc1ccc(NC(=O)CSc2n[nH]c(N)n2)cc1OC` gave aSyn 5UTR act -92.3*.
`Fc1cc(F)cc(NC(=S)N2CCC(c3ccccc3)C2)c1` (stereo not given) gave aSyn 5UTR act -98.8*.
For O=C(COc1ccc([N+](=O)[O-])cc1)Nc1nc(-c2ccccn2)cs1 the results were aSyn 5UTR act 56.9.
`O=C(Nc1cc(Cl)ccc1O)c1cc(-c2ccco2)on1` gave aSyn 5UTR act -232.7*.
`COc1ccc(C(=O)O/N=C(\N)c2ccc(Cl)cc2)cc1` gave aSyn 5UTR act -195.8*.
O=C(/C=C\c1ccc(-c2ccccc2)o1)c1ccccc1 was read as aSyn 5UTR act -61.7*.
Cc1ccn2cc(C34CC5CC(CC(C5)C3)C4)nc2c1 was read as aSyn 5UTR act -83.2*.
CCOc1cccc(C(=O)Nc2ccc(N3CCCC3)cc2)c1 was read as aSyn 5UTR act -65.7*.
Screening O=C(Nc1ccc(Cl)c(Cl)c1)N1CCCCCC1 returned aSyn 5UTR act -140.2*.
For O=C(NC(Nc1nc2ccc([N+](=O)[O-])cc2s1)(C(F)(F)F)C(F)(F)F)c1cccnc1 the results were aSyn 5UTR act 59.7.
`CCOC(=O)NC1(Nc2ccc(C)cc2)Oc2ccccc2O1` gave aSyn 5UTR act -100.0*.
For Nc1nc(Nc2cccc(F)c2)nc2ccccc12 the results were aSyn 5UTR act -196.4*.
COc1ccccc1-n1cnc2cc(NC(=O)c3ccco3)ccc21 was read as aSyn 5UTR act -87.3*.
C/C(=N\Nc1nc(C)cc(-c2ccccc2)n1)c1ccccc1 was read as aSyn 5UTR act -101.9*.
For Cc1ccc(-c2c(C)sc(=NC(=O)c3ccco3)n2C)cc1 the results were aSyn 5UTR act -122.8*.
Cc1ccccc1Nc1c(-c2ccccn2)nc2ccccn12 was read as aSyn 5UTR act 63.7.
`O=[N+]([O-])c1ccc(O)c(C=Nc2ccc3c(c2)OCCO3)c1` gave aSyn 5UTR act -62.0*.
`O=C(NCCCN1CCOCC1)C(=O)N/N=C/c1c2ccccc2cc2ccccc12` gave aSyn 5UTR act 66.7.
Screening Cc1ccc(NC(=O)CN(C)S(=O)(=O)c2cccs2)cc1C returned aSyn 5UTR act -86.2*.
For C[C@H]1COC2=C1C(=O)C(=O)c1c2ccc2c1CCCC2(C)C the results were aSyn 5UTR act 101.6.
Screening Cc1ccc(C(=O)Nc2ccc3c(c2)nc2n3CCSC2)cc1 returned aSyn 5UTR act -66.9*.
O=C(NCCc1c[nH]c2ccccc12)c1cccnc1 was read as aSyn 5UTR act -66.8*.
For O=C(Nc1ccc2nn(-c3ccccc3)nc2c1)c1ccco1 the results were aSyn 5UTR act -255.4*.
For O=C(Nc1nccs1)c1cc2c(s1)-c1ccccc1OC2 the results were aSyn 5UTR act -218.1*.
